Among all 1,200 compounds or so, about 110 (9.2%) were called active. About 8% were inconclusive and are not listed.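 How the source made its calls: active means pathway reporter half-maximal dose under half the control reporter's, or control reporter unaffected while pathway reporter is inhibited; inconclusive means either signal flat at 30 to 70% inhibition or poorly fitted; inactive means the rest.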 These entries were drawn from the full list. Measured potencies and affinities stand elsewhere.
Assay: LMP1 TES1 pathway selectivity over dsRED control – imaging, HEK293T, dual-color eGFP/dsRED, cherry-picks, selectivity assay for LMP1 NF-kB inhibitor project, dose response (AID 588398);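 further: 0% = median of neutral control wells and -100% = median of MG132 positive control wells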
Settings: 48 h; HEK293T Tet-On dsRED counter-screen channel, at 19.5 µM (top of the series); activity change, negative = inhibition: at the top concentration

SMILES | activity change, negative = inhibition
C[C@H](NC(=O)N1CCn2c1nc1ccccc12)C(=O)NCC1CCCO1 (some centres undefined) | 8.93% (inactive)
CCN(C(=O)c1cc(OC)c(OC)c(OC)c1)C1CCCCC1 | 7.62% (inactive)
CCOC(=O)c1c(CSc2nc(C)cc(C)c2C#N)n(C)c2cc(Br)c(OC(C)=O)cc12 | 3.15% (inactive)
CCCc1c(C(=O)N/N=C(\C)c2ccccn2)nnn1-c1nonc1N | 22.8% (inactive)
CC(=NNC(=S)N1CCCCC1)c1cccc(C)n1 | -27.2% (inactive)
CC(=NNC(=S)N1CCCCCC1)c1cccc2cccnc12 | -12% (inactive)
COC(=O)c1ccc(COc2ccccc2/C=C/C(=O)c2ccc(OCC(=O)O)cc2)cc1 | -8.56% (inactive)
COC(=O)c1ccccc1NC(=O)CC(=O)Nc1ccccc1C(=O)OC | 1.92% (inactive)
COc1cccc(C(=O)N2CCN(c3nc4cc(C)cc(C)c4cc3C#N)CC2)c1 | -18% (inactive)
Cc1cc(=O)[nH]c(NN=Cc2cc(Br)ccc2O)n1 | -97.9% (inactive)
COc1ccc(N2C(=O)C(=O)/C(=C(/O)c3ccc(C)cc3)C2c2cccnc2)cc1 (centres undefined) | 22.8% (inactive)
CCCC(=O)C1=C(O)C(C(=O)OC)C(C)(C)CC1=Nc1ccncc1 (centres undefined) | 19.7% (inactive)
Cc1csc(N=Nc2ccc(N(C)C)cc2)[n+]1[O-] | -34.3% (inactive)
Cc1ccc2c(c1)N(CC(=O)N1CCCC1)C(=O)c1cccnc1O2 | 38.8% (inactive)
COc1ccccc1N1CCN(C(=O)CCC(=O)N2CCN(c3ccc(F)cc3)CC2)CC1 | 3.73% (inactive)
O=C(CSc1nnc(NC(=O)c2ccc3c(c2)OCO3)s1)NCc1ccco1 | 9.96% (inactive)
C/C(=N/NC(=O)c1cc(C2CC2)[nH]n1)c1cccs1 | 20.3% (inactive)
Cn1c(/C=C/c2ccccc2)nc2ccccc21 | 1.47% (inactive)
COc1cccc(/C=N/NC(=O)c2[nH]nc3c2CCc2ccccc2-3)c1O | -95.5% (inactive)
Cc1ccc2[nH]c(C(=O)N/N=C/c3ccccc3O)c(C)c2c1 | 4.04% (inactive)
Cn1c(=O)c2c(ncn2CC(=O)Nc2cc(S(=O)(=O)N3CCCCC3)ccc2O)n(C)c1=O | -5.88% (inactive)
COc1ccc(CCNC(=O)CSc2ccsc2[N+](=O)[O-])cc1OC | -6.35% (inactive)

SMILES | activity change, negative = inhibition
COC(=O)C(NS(=O)(=O)c1ccc(N2CCCC2=O)cc1)c1ccccc1 (centres undefined) | -12.8% (inactive)
CC(C)(C)c1nc2c(s1)CCc1onc(-c3ccc(Br)cc3)c1-2 | 14.6% (inactive)
CN(C)c1ccc(C=Cc2ccnc3c(O)cccc23)cc1 | 11.2% (inactive)
COc1ccc(S(=O)(=O)N2CCN(CC(=O)Nc3ccc(C)c(F)c3)CC2)cc1 | -19.7% (inactive)
CC(=NNC(=S)Nc1ccccc1Cl)c1ccccn1 | -97.9% (inactive)
Cc1cnc(NC(=O)c2ccccn2)s1 | 9% (inactive)
CC(=NNC(=S)Nc1ccccc1)c1ccccn1 | -98.8% (inactive)
C/C(=N/NC(=O)c1ccc(C(C)(C)C)cc1)c1ccccn1 | -87.1% (inactive)
CCOc1cc(C(=O)OC(C)C(=O)Nc2ncc(Cl)cc2Cl)ccc1OCC(=O)N1CCOCC1 (centres undefined) | 12.4% (inactive)
CCCCCC(=O)N1C[C@@H](O)[C@H](n2cc(C3CC3)nn2)C[C@@H]1c1ccc(C)cc1 | 7.65% (inactive)
O=C(Nc1cnc2ccccn2c1=O)c1ccc(Cl)cc1Cl | -8.94% (inactive)
O=C(O)/C=C/c1ccc2ccccc2n1 | -37.2% (inactive)
Cc1cc(C)nc(N/C(=N\S(=O)(=O)Cc2ccccc2)Nc2ccccc2Br)n1 | -58.7% (inactive)
O=C1OCC2=C1C(c1ccc3c(c1)OCO3)c1cc3c(cc1O2)OCO3 (centres undefined) | 109% (inactive)
Cc1cccc(C)c1Nc1nc2ccccc2o1 | 18.3% (inactive)
Cc1nc(Nc2nc3ccccc3o2)nc2c1CCC2 | -4.15% (inactive)
O=[N+]([O-])c1ccc2ncnc(N3CCN(Cc4ccc5c(c4)OCO5)CC3)c2c1 | -93.3% (inactive)
CC(=C/c1ccccc1)/C=N/n1c(-c2ccncc2)n[nH]c1=S | -87.9% (inactive)
CCOC(=O)c1ccc(NC(=O)CSc2nc(N3CCOCC3)nc(N3CCOCC3)n2)cc1 | -0.658% (inactive)
Cc1ccc(S(=O)(=O)N2c3ccccc3-c3c(ssc3=S)C2(C)C)cc1 | 0.776% (inactive)
Cc1cccc(-n2ncc3c(N4CCOCC4)ncnc32)c1 | 8.93% (inactive)
O=C(Cc1cccc2ccccc12)Nc1ccc(-c2cc3ccccc3oc2=O)cc1 | 5.22% (inactive)

From PubChem BioAssay AID588398 (Broad Institute, 2011)
